PubChem BioAssay (EPA / NIEHS)
Values joined by “and” are separate entries in the source; they are usually repeats but may differ in a detail not shown here. Equal values may be shown once. Records with an inconclusive call do not appear. Active and inactive are the calls of the source. Rule for the calls, unless noted: active = hit-call score of the fitted dose curve at least 0.9, where 1 is the maximum; inconclusive = response in the unintended direction; inactive = score below 0.9.

Legend:
[1] = Tanguay_ZF_120hpf_AXIS_legacy: (Legacy) Oregon State University Tanguay Lab 120 Hour Post-fertilization zebrafish Assay for Body Axis Malformation (AID 2283635);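 for AC50: potency for an increased fraction of larvae scored with body axis malformation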
Summary of the method: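 Chorion is removed with pronase at 4 hpf, then single 6 hpf embryos are dosed (final DMSO 0.64%) and held statically at 28C in sealed, foil-covered plates. At 120 hpf body axis malformation is recorded as present or absent.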

[2] = Tanguay_ZF_120hpf_JAW_legacy: (Legacy) Oregon State University Tanguay Lab 120 Hour Post-fertilization zebrafish Assay for Jaw Malformation (AID 2283638)
Summary of the method: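 Steps: dechorionate 4 hpf embryos (pronase); plate 1/well at 6 hpf; add test chemical, 0.64% DMSO final; seal, cover, hold at 28C statically to 120 hpf; score jaw defect presence/absence microscopically. Dead embryos not scored.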

[3] = Tanguay_ZF_120hpf_OTIC_legacy: (Legacy) Oregon State University Tanguay Lab 120 Hour Post-fertilization zebrafish Assay for Otic Vesicle Malformation (AID 2283639)
Summary of the method: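 Wild-type zebrafish larvae, whole-embryo exposure from early stage to 120 hpf at 28C. Binary brightfield scoring of otic vesicle morphology, fitted in the positive direction against the DMSO baseline.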

[4] = Tanguay_ZF_120hpf_PE_legacy: (Legacy) Oregon State University Tanguay Lab 120 Hour Post-fertilization zebrafish Assay for Pericardial Edema (AID 2283640);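 for AC50: potency for increased incidence of pericardial edema versus DMSO baseline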
Summary of the method: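 Embryos from wild-type 5D adults were staged, then dosed in 0.64% DMSO. They were kept sealed in the dark at 28C until 120 hpf. Pericardial edema was then recorded as present or absent.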

[5] = Tanguay_ZF_120hpf_BRAI_legacy: (Legacy) Oregon State University Tanguay Lab 120 Hour Post-fertilization zebrafish Assay for Brain Malformation (AID 2283641)
Summary of the method: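 Wild-type 5D larvae, static waterborne exposure to 120 hpf, 28C, 0.64% v/v DMSO. Brightfield scoring of brain defects, binary; dead embryos excluded. Positive ctrl 5uM trimethyltin chloride.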

[6] = Tanguay_ZF_120hpf_PIG_legacy: (Legacy) Oregon State University Tanguay Lab 120 Hour Post-fertilization zebrafish Assay for Pigmentation Malformation (AID 2283650);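 note: dechorionated Tropical 5D zebrafish embryos exposed singly from 6 to 120 hpf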
Summary of the method: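 Brightfield scoring of pigmentation malformation at 120 hpf, recorded as binary present/absent per larva. Exposure: dechorionated 5D wild-type embryos, one per well, static from 6 hpf at 28C, final DMSO 0.64% (vol/vol). Dead embryos not scored.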

[7] = Tanguay_ZF_120hpf_CIRC_legacy: (Legacy) Oregon State University Tanguay Lab 120 Hour Post-fertilization zebrafish Assay for Circulatory Malformation (AID 2283651)
Summary of the method: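 Binary circulatory-malformation call at 120 hpf via brightfield imaging, relative to DMSO controls. Embryos (5D strain, chorion removed) received static, light-shielded exposure at 28C.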

[8] = Tanguay_ZF_120hpf_SWIM_legacy: (Legacy) Oregon State University Tanguay Lab 120 Hour Post-fertilization zebrafish Assay for Swim Bladder Malformation (AID 2283654);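 note: swim bladder malformation in each larva scored yes or no under brightfield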
Summary of the method: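 Tropical 5D embryos dechorionated at 4 hpf; 1 embryo/well from 6 hpf; static, sealed, dark exposure at 28C until 120 hpf; final DMSO 0.64%; 5uM trimethyltin chloride positive control; swim bladder defect recorded yes/no; dead embryos not scored.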

[9] = Tanguay_ZF_120hpf_NC_legacy: (Legacy) Oregon State University Tanguay Lab 120 Hour Post-fertilization zebrafish Assay for Notochord and Tail Malformation (AID 2283656)
Summary of the method: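 Binary notochord-distortion calls, made by brightfield inspection, form the read-out; activity is fitted in the positive direction against DMSO. Exposure ran statically from 6 to 120 hpf at 28C with 0.64% DMSO.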

[10] = Tanguay_ZF_120hpf_YSE_legacy: (Legacy) Oregon State University Tanguay Lab 120 Hour Post-fertilization zebrafish Assay for Yolk Sac Edema (AID 2283634);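 for AC50: actives raise the incidence of yolk sac edema above the DMSO baseline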
Summary of the method: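 Dechorionate (pronase, 4 hpf) → place one 6 hpf embryo per well → static compound exposure, sealed and foil-covered, 28C, to 120 hpf → record yolk sac edema as present or absent. Final DMSO 0.64%.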

[11] = Tanguay_ZF_120hpf_EYE_legacy: (Legacy) Oregon State University Tanguay Lab 120 Hour Post-fertilization zebrafish Assay for Eye Malformation (AID 2283636)
Summary of the method: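 5D wild-type embryos, pronase-dechorionated at 4 hpf; static exposure 6–120 hpf, 28C, dark; DMSO 0.64% final; 5uM trimethyltin chloride positive control. Binary eye-defect scoring at 120 hpf; dead embryos not scored.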

[12] = Tanguay_ZF_120hpf_PFIN_legacy: (Legacy) Oregon State University Tanguay Lab 120 Hour Post-fertilization zebrafish Assay for Pectoral Fin Malformation (AID 2283648);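 note: each larva judged yes or no for fin defect by brightfield with dead larvae skipped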
Summary of the method: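 Binary pectoral fin malformation call at 120 hpf by brightfield microscopy; 5D wild-type zebrafish, chorion removed at 4 hpf, one embryo per well from 6 hpf, static exposure at 28C; DMSO (0.64% final) as baseline.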

[13] = Tanguay_ZF_120hpf_TRUN_legacy: (Legacy) Oregon State University Tanguay Lab 120 Hour Post-fertilization zebrafish Assay for Truncated Body (AID 2283655)
Summary of the method: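 Truncated body is recorded as a binary endpoint at 120 hpf by brightfield imaging of wild-type 5D larvae. Exposure runs statically from 6 hpf at 28C with 0.64% DMSO; embryos dying earlier are not scored.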

[14] = tested on: Thyroperoxidase (TPO), gene 54314; experiment: CCTE_Simmons_AUR_rTPO: CCTE's Amplex UltraRed Assay for Thyroperoxidase (TPO) Inhibition, Simmons Lab (AID 2283662);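 for AC50: potency for loss of signal meaning inhibition of peroxidase activity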
Summary of the method: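 Endpoint is decreased Amplex UltraRed fluorescence after a 30-min, 37C reaction of rat thyroid microsomes with 300 uM H2O2. Eight test concentrations (5 nM–87.5 uM final) in 0.5% DMSO, three biological replicates each.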

[15] = CCTE_Simmons_CellTiterGLO_HEK293T: Viability Assessment in CCTE's Assays for Thyroperoxidase (TPO) Inhibition, Simmons Lab (AID 2283665);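 for AC50: cells exposed to compound for 24 h before readout; actives reduce ATP signal below DMSO vehicle meaning cytotoxicity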
Summary of the method: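 ATP depletion measured in HEK293T cells after 24 h dosing (8 concentrations, 5 nM–87.5 uM final; DMSO 0.5%) using CellTiter-Glo luminescence; curves fit for loss of signal against DMSO baseline.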

[16] = Tanguay_ZF_120hpf_CFIN_legacy: (Legacy) Oregon State University Tanguay Lab 120 Hour Post-fertilization zebrafish Assay for Caudal Fin Malformation (AID 2283649)
Summary of the method: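 Binary presence or absence of caudal fin malformation at 120 hpf, read by brightfield microscopy, with DMSO as baseline. Larvae came from 5D wild-type embryos exposed statically from 6 hpf at 28C after pronase dechorionation.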

[17] = read-out: kallikrein-3 (KLK3), KLK3 (gene 354); experiment: LTEA_HepaRG_KLK3: Life Technologies and Expression Analysis (LTEA) Assay for kallikrein-3 (KLK3) using HepaRG (AID 2283652; active = hit-call score of the fitted dose curve at least 0.9, where 1 is the maximum; inactive = score below 0.9); conditions: mRNA level, 48 h; actives raise or lower the signal
Summary of the method: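 KLK3 transcript levels were measured by TaqMan qRT-PCR with normalisation to three housekeeping genes. HepaRG cultures received chemicals for 48 h at up to 100 uM (half-log, 8 points, 0.5% DMSO vehicle), fitted in both directions against DMSO.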

[18] = read-out: solute carrier (SLC22A6), SLC22A6 (gene 9356); experiment: LTEA_HepaRG_SLC22A6: Life Technologies and Expression Analysis (LTEA) Assay for solute carrier (SLC22A6) using HepaRG (AID 2283653; active = hit-call score of the fitted dose curve at least 0.9, where 1 is the maximum; inactive = score below 0.9); conditions: mRNA level, 48 h; actives raise or lower the signal
Summary of the method: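 Read-out is SLC22A6 transcript level by qRT-PCR, normalised to three housekeeping genes and fitted for gain or loss relative to 0.5% DMSO vehicle. Human HepaRG cells received chemicals at up to 100 uM for 48 h.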

[19] = read-out: solute carrier (SLC10A1), SLC10A1 (gene 6554); experiment: LTEA_HepaRG_SLC10A1: Life Technologies and Expression Analysis (LTEA) Assay for solute carrier (SLC10A1) using HepaRG (AID 2283657; active = hit-call score of the fitted dose curve at least 0.9, where 1 is the maximum; inactive = score below 0.9); conditions: mRNA level, 48 h; actives raise or lower the signal
Summary of the method: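 HepaRG, 48 h exposure, 8-pt half-log curve from 100 uM in 0.5% DMSO, duplicates. Read-out: TaqMan qRT-PCR of SLC10A1 mRNA, normalized to three housekeeping genes. Gain/loss fit vs DMSO baseline.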

[20] = read-out: matrix metalloproteinase-1 (MMP1), MMP1 (gene 4312); experiment: LTEA_HepaRG_MMP1: Life Technologies and Expression Analysis (LTEA) Assay for matrix metalloproteinase-1 (MMP1) using HepaRG (AID 2283658; active = hit-call score of the fitted dose curve at least 0.9, where 1 is the maximum; inactive = score below 0.9); conditions: mRNA level, 48 h; actives raise or lower the signal
Summary of the method: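 HepaRG, ~100,000 cells/well, 48 h pre-culture; serum-free induction medium; test chemical 8 conc (max 100 uM, half-log), duplicate, 48 h; 0.5% DMSO; qRT-PCR MMP1, housekeeping-normalized; gain/loss fit vs DMSO.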

Measured: AC50

CC(C)O.CC(C)O.OCCN(CCO)CCO.OCCN(CCO)CCO.[Ti]
inactive: [1] | [2] | [3] | [4] | [5] | [6] | [7] | [8] | [9]

CN(C)C(=S)S
inactive: [11] | [2] | [5] | [12] | [6] | [7] | [8] | [13]
active: [10] 8.26 µM | [1] 0.946 µM | [4] 3.42 µM | [9] 1.05 µM | [14] 30.8 µM | [15] 8.68 µM

Nc1ccc(N)cc1
active: [14] 5.63 µM | [15] 32 µM

O=C(NC(=O)c1c(F)cccc1F)Nc1ccc(Cl)cc1
active: [14] 25.4 µM
inactive: [15]

O=c1[nH]c(=O)n(Cl)c(=O)n1Cl
inactive: [14] | [15]

CCOP(=S)(OCC)SCS(=O)(=O)C(C)(C)C
active: [14] 43.8 µM
inactive: [15]

Nc1ncn[nH]1
inactive: [15]
active: [14] 2.24 µM

COC(=O)Nc1cccc(OC(=O)Nc2cccc(C)c2)c1
inactive: [15]
active: [14] 0.398 µM

O=C1c2ccccc2C(=O)C1C(=O)C(c1ccccc1)c1ccc(Cl)cc1 (stereo not drawn)
active: [14] 32.4 µM | [15] 36.4 µM

CCOP(=S)(OCC)O/N=C(\C#N)c1ccccc1
active: [14] 20.7 µM

CCCCCCCCCCCCOS(=O)(=O)O
active: [14] 28 µM and 48.7 µM | [15] 31.9 µM and 92.3 µM

CC(C)(C)c1ccccc1O
inactive: [10] | [1] | [11] | [2] | [3] | [4] | [5] | [12] | [16] | [6] | [7] | [8] | [13] | [9] | [14]
active: [15] 55.4 µM

CN(N=O)C(N)=O
active: [14] 58.9 µM
inactive: [15]

N#CCC#N
inactive: [15]
active: [14] 7.66 µM

OCCN(CCO)CCO
inactive: [10] | [1] | [11] | [2] | [3] | [4] | [5] | [12] | [16] | [6] | [7] | [8] | [13] | [9]

COc1ccc(N)cc1
active: [14] 1.44 µM | [15] 4.71 µM

Cc1cc(C)cc(C)c1
inactive: [10] | [1] | [11] | [2] | [3] | [4] | [5] | [12] | [16] | [6] | [7] | [17] | [18] | [8] | [13] | [19] | [20]

O=C(CBr)c1ccc(O)cc1
inactive: [15]
active: [14] 6.82 µM and 5.72 µM

Oc1c(Cl)cc(Cl)cc1Cl
inactive: [10] | [1] | [11] | [2] | [3] | [4] | [12] | [16] | [6] | [7] | [8] | [13] | [9]

CCOc1ccc(N)cc1
active: [14] 1.75 µM | [15] 28.4 µM

Clc1cccc(Cl)c1
inactive: [10] | [1] | [11] | [2] | [3] | [4] | [12] | [7] | [8] | [13]

O=C(O)C1(c2ccc3c(c2)OC[C@H](Cc2ccc(-c4ccccc4)cc2)[C@H]3O)CCCC1
active: [14] 33.4 µM | [15] 13.3 µM
inactive: [10] | [1] | [11] | [3] | [4] | [5] | [6] | [7] | [8] | [13]

CCCCCCCCCCCCc1cccc(S(=O)(=O)O)c1
inactive: [10] | [1] | [11] | [2] | [3] | [4] | [5] | [12] | [7] | [8] | [13] | [9]
active: [14] 39.4 µM | [15] 30.4 µM

CCCSP(=S)(OCC)Oc1ccc(SC)cc1 (stereo not drawn)
inactive: [14]

N#Cc1cccnc1
inactive: [10] | [1] | [11] | [2] | [3] | [4] | [5] | [12] | [16] | [6] | [7] | [8] | [9]

O=S1(=O)OC(c2cc(Br)c(O)c(Br)c2)(c2cc(Br)c(O)c(Br)c2)c2ccccc21
active: [14] 25.9 µM | [15] 11.1 µM

O=C(CCl)Nc1ccccc1
active: [14] 16 µM

Oc1cc(Cl)c(Cl)cc1Cl
inactive: [10] | [1] | [11] | [2] | [3] | [4] | [5] | [12] | [16] | [6] | [7] | [8] | [13] | [9]

O=C(N[C@H]1CN2CCC1CC2)c1ccc2c(c1)OCCO2
inactive: [10] | [1] | [11] | [2] | [3] | [4] | [5] | [12] | [16] | [6] | [7] | [8] | [13] | [9]

Clc1cccc(Cl)c1Cl
inactive: [10] | [1] | [11] | [2] | [3] | [4] | [5] | [12] | [16] | [6] | [7] | [8] | [13] | [9]

N#CS
active: [14] 10.6 µM and 8.87 µM
inactive: [15]

COc1ccccc1N
inactive: [10] | [1] | [11] | [2] | [5] | [12] | [6] | [7] | [8] | [15]
active: [14] 0.39 µM
